# Source: PubChem (National Center for Advancing Translational Sciences (NCATS))
# KB-V1 cytotox: kills drug-selected multidrug resistant KB-V1 cells; KB-V1 MDR cells viability, CellTiter-Glo, 72 h; Potency, µM (titrated, usually from 46.1 µM), usual class: cytotoxic; actives 3.4% (n = 400,000); note: % is set by controls: 0 for no effect and ±100 for the full control effect; nearly all actives have a fitted effect of over 60% in size
#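 Cytotoxicity toward P-gp-expressing KB-V1 cells was determined as loss of CellTiter-Glo luminescence after 72 h at 37 degrees C. Compounds were tested in quantitative HTS format across a concentration range, with curves fitted to normalized data.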
# MCF10A rerep: induces DNA re-replication in MCF 10a normal breast cells. MCF 10A DNA re-replication, Hoechst nuclear intensity, 48 h. Potency, µM (doses to about 46.1 µM), without a hit: at the highest dose activity, positive = re-replication, hits mostly activators. actives 2.9% (n = 350,000); note: % of control where 0% means no effect; nearly all actives have a fitted effect of over 50% in size
# KB-3-1 tox: kills parental KB-3-1 adenocarcinoma cells. KB-3-1 viability, CellTiter-Glo ATP luminescence, 72 h. Potency, µM (series often up to 46.1 µM), actives largely listed as cytotoxic. actives 1.4% (n = 400,000); note: % is set by controls: 0 for no effect and ±100 for the full control effect; nearly all actives have a fitted effect of over 60% in size
#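 Cytotoxicity measured as CellTiter-Glo luminescence after 72 h at 37 C. Compound titrations were pinned onto drug-naive KB-3-1 parental adenocarcinoma cells grown in DMEM with 10% FBS, and normalized data fitted to concentration-response curves.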
# SW480 rereplic: DNA re-replication induction in SW480 cells; SW480 DNA re-replication, Hoechst DNA content imaging, 48 h; AID 624297; actives 1.8% (n = 340,000); Potency, µM (doses to about 46.1 µM), without a hit: at the highest dose re-replication activation, hits mostly activators; note: % of control where 0% means no effect; nearly all actives have a fitted effect of over 55% in size
#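 Image-based read-out: total Hoechst fluorescence of nuclei (405 nm excitation, 500-530 nm emission), with hits raising the fraction of high-intensity nuclei. SW480 colon cells incubated 48 hr with compounds at 37 C.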
# ELG1 repair inh: ELG1-dependent DNA repair inhibition | HEK293T ELG1-luciferase reporter, luminescence, 16 h; DNA damage induced by 5-fluorouridine | Potency, µM (series often up to 46.1 µM), for the others: at the top dose activity change, negative = inhibition, usual class: inhibitors | actives 2.3% (n = 330,000); note: % is set by controls: 0 for no effect and ±100 for the full control effect; nearly all actives have a fitted effect of over 55% in size
#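 DMSO vehicle served as the neutral condition. Each well held 2,000 cells given 5-fluorouridine plus compound; after 16 hr at 37 °C/5% CO2, ONE-Glo was added and luciferase measured 30 min later.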
# The depositor's hits bear a star; i = inactive; ? = inconclusive; nt = not tested or not shown. In the library only some 8.2% were active in any assay of this set; here they are far more common. Calls come from the whole dose curve; as a rule, active = well fitted curve in the direction sought with a large enough effect; inconclusive = small, poorly fitted or top-dose-only effect, or another doubt; inactive = no such curve, though single readings can be large; an effect the other way counts as inactive or inconclusive. Potency is the fitted concentration of half-maximal effect.
SMILES,KB-V1 cytotox,MCF10A rerep,KB-3-1 tox,SW480 rereplic,ELG1 repair inh
CC1CCCC(C)N1C(=O)CSc1nc2ncnc(N)c2[nH]1 (stereo unspecified),i,6.5µM*,i,8.2µM*,13%
Cc1nccc(-c2cccc(N/N=C(\C#N)C(=O)c3ccccc3)c2)n1,?,13%,?,?,15µM*
CC(C)C[C@@H](CN1CCC[C@H]1CN1C(=O)C(=O)NC[C@@H]1Cc1ccc(O)cc1)N1C[C@H](Cc2ccc(O)cc2)N(CCc2ccccc2)C(=O)C1=O,i,nt,i,nt,nt
CCCN(CCC)S(=O)(=O)c1ccc(NC(=O)Cc2cccs2)cc1,?,3%,i,-1%,-20%
COC(=O)c1ccc(-c2nc3ccc(C)cc3o2)cc1,?,?,?,7.3µM*,?
CCOC(=O)c1nc(NNC(=O)c2ccc([N+](=O)[O-])cc2)sc1C,?,25%,18µM*,3.7µM*,16µM*
Cc1cc(CN(C)Cc2cn(C)nc2-c2ccc(Oc3ccccc3)cc2)on1,9.2µM*,4%,i,0%,?
Cn1c(=O)cc(SCC(=O)NCc2ccc(F)cc2)c2ccccc21,i,15µM*,?,15%,3%
Cc1ccn2c(=O)nc(SCC(=O)Nc3ccc4c(c3)OCCO4)nc2c1,i,?,i,?,10%
CC(=O)Nc1ccc2c(c1)n(C)c(=O)n2C,i,-3%,i,-5%,?
Cc1ccc(S(=O)(=O)NCCC(=O)OCC(=O)NCCc2ccccc2)cc1C,i,7%,i,-1%,1%
CCOC(=O)CSc1nc2c(sc(=S)n2-c2ccc(OCC)cc2)c(=O)[nH]1,i,1%,i,-7%,21µM*
CCC(=O)N1CCCC(C(=O)Nc2nc3ccccc3[nH]2)CC1 (stereo unspecified),i,nt,i,nt,nt
c1ccc(N/N=C(\Cc2nc3ccccc3[nH]2)c2ccccc2)cc1,i,?,i,15%,?
O=C(NN(Cc1ccccc1)Cc1ccccc1)c1ccccc1,i,-3%,i,7%,nt
COC(=O)C1=C(CS(=O)(=O)c2cc(Cl)ccc2OC)NC(=O)NC1c1ccc(O)c(OC)c1 (stereo unspecified),?,-1%,i,-33%,11%
COc1cccc(-c2cnc(C(O)c3cc(C)c(OC)c(C)c3)[nH]2)c1 (stereo unspecified),i,nt,i,nt,nt
Cc1cc2c(=O)[nH]c(N)nc2[nH]1,i,nt,i,nt,nt
Cc1cc(C)c(NS(=O)(=O)c2ccc(-c3cnc(C4CC4)o3)cc2)c(C)c1,2.1µM*,nt,0.46µM*,nt,nt
Cc1cnc2ccc3ccccc3c2c1C,i,nt,5.2µM*,nt,nt
CC(C)(C)c1ccc(NC(=O)COC(=O)c2ccccc2OCC(=O)Nc2ccc(Br)cc2)cc1,i,nt,i,nt,nt
COc1ccc(/C=c2\sc3nc(-c4ccccc4)c(-c4ccccc4)n3c2=O)cc1OC,?,3%,i,3%,11%
NC1=C(Cl)C(=O)c2ccc(S(N)(=O)=O)cc2C1=O,?,1.5µM*,?,0.73µM*,nt
CC(=O)NC(c1ccccc1)c1nc(-c2cccc(C(F)(F)F)c2)cs1 (stereo unspecified),i,nt,i,nt,nt
Cc1ccc(-n2nc3ccc(NC(=S)NC(=O)/C=C/c4ccco4)cc3n2)cc1,i,-1%,i,-7%,?
SMILES,KB-V1 cytotox,MCF10A rerep,KB-3-1 tox,SW480 rereplic,ELG1 repair inh
CC(=O)N1N=C(c2ccc(C(C)(C)C)cc2)OC1(C)C,i,?,i,?,16%
COc1cccc2sc(Nc3nnc(-c4ccc(F)cc4)o3)nc12,i,26µM*,i,?,14%
CCCCN(C)S(=O)(=O)c1ccc(C(=O)Nc2nnc(CSC)o2)cc1,?,-6%,?,?,?
CC(C)(C)c1ccc(/C=C2\SC(=O)N(CCNC(=O)c3cccc(S(=O)(=O)N4CCOCC4)c3)C2=O)cc1,?,27%,?,7%,?
Cn1cnc2nc[nH]c2c1=O,i,-2%,i,-5%,nt
CC(C)(C)NC(=O)CN(Cc1cccs1)C(=O)c1csnn1,i,1%,i,-12%,1%
C=CCn1c(CSCc2ccccc2)nnc1SCC(=O)N1CCN(c2ccccc2)CC1,10µM*,-43%,i,-79%,?
CC(=O)Nc1nc2cc3c(cc2s1)OCO3,i,?,i,-1%,?
c1ccc(-c2cn(-c3ccccc3)c3ncnc(N4CCCCC4)c23)cc1,i,16µM*,i,22%,?
O=C(CNC(=O)c1ccco1)OCc1ccccc1F,i,3%,i,6%,-1%
COc1ccc2c(C)c(CC(=O)N3CCN(C(=O)C4COc5ccccc5O4)CC3)c(=O)oc2c1 (stereo unspecified),i,?,i,?,23µM*
Cc1cccc(-n2nc(C(=O)c3ccco3)cc(-c3nc4ccccc4[nH]3)c2=N)c1,i,-2%,i,2%,13µM*
COc1cc(S(=O)(=O)N2CCN(Cc3ccc4c(c3)OCO4)CC2)ccc1NC(C)=O,nt,nt,nt,nt,-2%
O=C(c1ccc2c(c1)OCCO2)C1CCN(C(=O)Nc2ccc(F)cc2)CC1,23µM*,4%,i,13%,?
CC(C)N(Cc1ccccc1)C(=O)COC(=O)CCC(=O)c1ccc(F)cc1,?,0%,i,3%,13%
N#CCSc1ncnc2ccccc12,i,?,i,?,23µM*
O=C(N/N=C/c1sc(N2CCOCC2)nc1-c1ccccc1)c1cccc(S(=O)(=O)N2CCCC2)c1,?,15µM*,3.7µM*,5%,5.2µM*
Cc1ccccc1OCC(O)Cn1c2ccccc2c2ccccc21 (stereo unspecified),21µM*,-7%,i,23µM*,36%
COc1ccccc1-c1c(C)nn2c(N3CCOCC3)cc(C)nc12,i,-3%,i,-18%,0%
CCN(C(=O)COC(=O)c1cc(-c2ccccc2)nc2c1c(C)nn2-c1ccccc1)C1CCS(=O)(=O)C1 (stereo unspecified),i,?,i,5%,?
CC1(C(=O)O)CCCN(C(=O)c2ccc(OC(F)F)cc2)C1 (stereo unspecified),i,nt,i,nt,nt
C=CCNCCOCCOc1ccc(Cl)cc1C(C)(C)C,?,?,i,12%,8%
CCOC(=O)c1c(NC(=S)N2CCN(C)CC2)sc(C)c1-c1ccccc1,i,26µM*,i,?,-9%
